Screening results: PubChem, several laboratories
An excerpt weighted towards active compounds, which were near 3.4% of everything screened.
NTR1 ag = activates human neurotensin receptor 1. P30989. NTR1-U2OS beta-arrestin-GFP spot imaging, agonist mode. activation, % at 20 µM. 330,000 compounds, 0.17% hits. AID 493036;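 active means activation at or above 40% of the spot to cytoplasm intensity ratio, with at least 20 cells analyzed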;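 further: 0% = DMSO without peptide and 100% = 100 nM NTR1 peptide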
MEKK2 WT-MEK5 = raises or lowers MEK5 binding to wildtype human MEKK2 PB1 domain | Q9Y2U5 | bead flow cytometry, Alexa488-MEK5 binding to MEKK2 WT; actives lie on both sides | binding response (% of control), % at 10 µM | 290,000 compounds, 1.1% hits | AID 1531; in the data active means binding response below about 67% or above about 130%
MEKK2 mut-MEK5 = signal of MEK5 binding to mutant human MEKK2 PB1 domain. percent response, % at 10 µM. AID 1530. bead flow cytometry, Alexa488-MEK5 binding to MEKK2 mutant. 290,000 compounds, 0.35% hits; in the data active means percent response above about 24%, passing the limit was not always enough
ANO1 block = blocks the mouse calcium-activated chloride channel TMEM16A; Q8BHY3; HEK293 TMEM16A/YFP iodide influx fluorescence, ionomycin; AID 588511; 310,000 compounds, 1.2% hits; normalized B-score (activity score, 25-100; higher = stronger inhibition) at 10 µM;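 active means ratio plate-corrected score three or more library SD toward inhibition, starting fluorescence score within five deviations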;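 further: score derived from kinetic fluorescence span divided by baseline fluorescence per well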
ANO1 activ = mouse TMEM16A channel activation, primary screen; HEK293 TMEM16A/YFP-H148Q/I152L, iodide quench fluorescence; active compounds read low; 340,000 compounds, 0.3% hits; B-score at 10 µM; Q8BHY3; AID 623877;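 active means fluorescence-ratio B-score plate-corrected deviation score at least 3 library SD below zero, with starting fluorescence score within 5 deviations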;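 further: channel opened by trigger with iodide after compound preincubation; score built on the fluorescence ratio of max minus min over baseline; more negative score means more quench and so TMEM16A activation or potentiation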
MEKK3 PB1 HTS = MEKK3-MEK5 PB1 interaction, increase or decrease; bead-based flow cytometry, Alexa488-MEK5 binding to MEKK3; actives lie on both sides; 0 = blocked by unlabeled MEK5, 100 = vehicle; binding response (% of control), % at 10 µM; AID 1529; Q99759; 290,000 compounds, 1.4% hits;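 active means binding response more than 3 SD above or below the average of its plate-row segment, actives on both sides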;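 further: Alexa488 bead fluorescence after subtracting the streptavidin-only scavenger bead signal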
TMEM16A reconf = re-confirmation of mouse TMEM16A chloride channel inhibitors | shares compounds with ANO1 block | HEK293 TMEM16A/YFP-H148Q, iodide quench fluorescence; ionomycin added to raise cell calcium | inhibition, % at 10 µM | 2,300 compounds, 39% hits | AID 652189;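 active means mean duplicate percent inhibition, scaled so buffer wells are 0 and the reference blocker 100, over three buffer SD above buffer mean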
TMEM16A Ca cntr = alters calcium mobilization in TMEM16A HEK293 cells, counter-screen. shares compounds with ANO1 block. 2,300 compounds, 2% hits. calcium response (% of ionomycin), % at 10 µM. TMEM16A/YFP HEK293, Fluo4 calcium mobilization;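 active means duplicate-averaged calcium signal over 20% of the ionomycin maximum, relative to buffer baseline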;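 further: each well's signal is peak minus trough fluorescence divided by its pre-addition baseline; 0% = buffer wells and 100% = ionomycin wells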
YFP-HEK293 quench = parental YFP-HEK293 iodide quench counter-screen activity | shares compounds with ANO1 block | ionomycin | YFP ratio F(max-min)/F0 at 10 µM | 2,300 tested, under 10 active | AID 652233;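 active means yellow fluorescent protein signal ratio exceeding the buffer control mean by over 5 SD of those controls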;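 further: ratio is mean of duplicate wells from kinetic YFP trace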
ClC-1 rat inh = rat ClC-1 inhibition, TMEM16A specificity screen. shares compounds with ANO1 block. CHO ClC-1-YFP, iodide influx fluorescence quench; iodide control reads 0, buffer control 100. ratio percent, % at 10 µM. 2,300 tested, under 10 active. AID 652236;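 active means duplicate-mean ratio percent above the mean of iodide-only control wells, which defines zero, plus 5 of their SD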;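 further: higher percent means stronger block of ClC-1 iodide influx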
* hit, by the source's call; i = inactive; nt = no result shown.

SMILES	NTR1 ag	MEKK2 WT-MEK5	MEKK2 mut-MEK5	ANO1 block	ANO1 activ	MEKK3 PB1 HTS	TMEM16A reconf	TMEM16A Ca cntr	YFP-HEK293 quench	ClC-1 rat inh
CCC1CCCCN1S(=O)(=O)c1ccc(NC(=O)c2ccncc2)cc1 (stereo unspecified)	0.7	94.0	-5.0	25*	i	100.0	22.0%*	i	-0.956	-14.5
Nc1nc(Nc2ccc(Cl)cc2)nc2ccccc12	1.2	126.0	8.0	i	i	103.0	nt	nt	nt	nt
Cc1nc(CCNC(=O)CC2C(=O)NCCN2Cc2ccc(F)cc2)sc1C (stereo unspecified)	1.9	120.0	8.0	i	i	100.0	nt	nt	nt	nt
COc1ccc(/C=C2/SC(=O)N(CCC(=O)Nc3ccccc3C(=O)O)C2=S)cc1	1.9	100.0	4.0	i	i	100.0	nt	nt	nt	nt
Cc1ccccc1OCC(=O)N/N=C/c1cc2ccccc2nc1Cl	15.0	99.0	-4.0	25*	i	95.0	20.0%*	i	-1.05	-15.5
O=C(Cc1cccs1)Nc1ccc(S(=O)(=O)Nc2ncccn2)cc1	-0.5	111.0	7.0	25*	i	105.0	i	i	-1.11	-6.5
CC(C)c1cc(C(=O)N2CCCC(CCC(=O)N3CCN(c4ccccn4)CC3)C2)no1 (stereo unspecified)	0.1	82.0	-27.0	25*	i	76.0	i	i	-1.03	-17.5
Cc1ccc(-c2noc(CSc3nnnn3C3CCCCC3)n2)cc1	0.8	115.0	12.0	100*	i	118.0	29.5%*	i	-1.12	-12.0
Cc1ccc(S(=O)(=O)Nc2ccccc2C(=O)Nc2nc(-c3ccc(F)cc3)cs2)cc1	7.5	89.0	-5.0	25*	i	100.0	39.0%*	i	-1.2	-17.0
Cc1csc(=O)n1CC(=O)OCC(=O)Nc1cc(S(=O)(=O)N2CCOCC2)ccc1Cl	-0.6	nt	nt	i	i	nt	nt	nt	nt	nt
COc1ccccc1-c1ccc(SCc2ccc(F)cc2)nn1	2.3	92.0	-3.0	100*	i	90.0	i	i	-0.991	-13.5
COc1ccc(-c2nnc3ccc(SCC(=O)NCc4ccco4)nn23)cc1	-0.4	105.0	2.0	i	i	104.0	nt	nt	nt	nt
Cc1nn(Cc2ccc(C(=O)Nc3nc4c(C)cccc4s3)o2)c(C)c1Br	14.8	100.0	-2.0	100*	i	101.0	i	i	-1.16	5.5
Cn1c(NNC(=O)c2c(F)cccc2F)cc(=O)n(C)c1=O	2.7	100.0	-4.0	i	i	101.0	nt	nt	nt	nt
CC(C)CNC(=O)C(=O)NCC1OCCCN1S(=O)(=O)c1cccs1 (stereo unspecified)	-0.6	98.0	3.0	i	i	100.0	nt	nt	nt	nt
Cc1ccc(Nc2nc3nonc3[nH]c2=O)cc1Cl	5.8	100.0	1.0	100*	i	101.0	40.5%*	i	-1.03	-23.0
Cc1ccc(S(C)(=O)=O)cc1C(=O)N1CC(C(N)=O)Oc2ccccc21 (stereo unspecified)	-0.6	104.0	-1.0	i	i	101.0	nt	nt	nt	nt
COC(=O)c1sc(S(=O)(=O)N2CC(C)OC(C)C2)c(C(=O)OC)c1C (stereo unspecified)	-1.9	nt	nt	nt	i	nt	nt	nt	nt	nt
Cc1ccc(C(=O)OC(C)C(=O)NC2CCCCC2C)cc1S(=O)(=O)N1CCCCC1 (stereo unspecified)	1.2	98.0	-1.0	i	i	101.0	nt	nt	nt	nt
COc1ccc2c(c1)[C@H]1[C@H](CO2)[C@H](c2ccccc2)[C@]2(C)C(=O)N[C@H](C)C(=O)N12	1.3	nt	nt	nt	i	nt	nt	nt	nt	nt
CCN(CC)c1ccc(NC(=O)c2cncc(Br)c2)cc1	2.2	108.0	7.0	i	i	103.0	nt	nt	nt	nt
CCn1c(SCC(=O)c2[nH]c(C)c(C(C)=O)c2C)nnc1-c1cccs1	0.0	101.0	2.0	25*	i	101.0	39.5%*	i	-0.864	-24.0
Cc1cc(C)c2c(N)c(C(=O)Nc3ncc(C)s3)sc2n1	-0.6	102.0	5.0	i	i	103.0	nt	nt	nt	nt
COc1ccc(Cn2c(CCC(=O)Nc3ccccc3)nc3cccnc32)cc1	-1.5	111.0	5.0	i	i	119.0	nt	nt	nt	nt
CCOc1ccc(C(=O)C(C)OC(=O)C2CCN(c3ccc(C(F)(F)F)cn3)CC2)cc1 (stereo unspecified)	2.8	nt	nt	25*	i	nt	i	i	-1.14	-12.0
SMILES	NTR1 ag	MEKK2 WT-MEK5	MEKK2 mut-MEK5	ANO1 block	ANO1 activ	MEKK3 PB1 HTS	TMEM16A reconf	TMEM16A Ca cntr	YFP-HEK293 quench	ClC-1 rat inh
CC1CCN(c2ncnc3c2cnn3Cc2ccc(Cl)cc2)CC1	4.1	113.0	4.0	i	i	112.0	i	i	-0.956	-10.5
COc1cc(C(=O)Nc2nc(-c3ccc(C)cc3)cs2)ccc1OCC(=O)N1CCOCC1	6.6	92.0	-2.0	i	i	94.0	nt	nt	nt	nt
O=C(Nc1cccc2cccnc12)c1ccc(Cl)cc1Cl	7.5	90.0	-5.0	i	i	92.0	nt	nt	nt	nt
CCCCCCCCNc1ncnc2ccccc12	0.2	107.0	4.0	100*	i	101.0	38.0%*	i	-1	-35.5
COc1ccc(C2C3=C(CC(C)(C)CC3=O)Nc3n[nH]c(C)c32)cc1 (stereo unspecified)	-0.2	96.0	10.0	100*	i	100.0	i	i	-1	-8.0
O=C(Cc1ccc(Br)cc1)NCc1ccccc1	-0.1	100.0	-1.0	i	i	96.0	nt	nt	nt	nt
COc1ccc(O)c(C(=O)c2coc(=N)c(C(=O)Nc3ccc(SC(F)F)cc3)c2)c1	1.0	68.0	-31.0	i	i	69.0	i	i	-1.11	-57.5
O=C(c1ccccc1)c1ccc(OCC(O)CN2CCN(Cc3ccccc3)CC2)cc1 (stereo unspecified)	1.4	118.0	14.0	100*	i	103.0	i	i	-1.15	-10.5
COc1ccc(NC(=O)NC(=O)c2cc(OCC(F)(F)F)ccc2OCC(F)(F)F)cc1	7.7	99.0	8.0	i	i	100.0	nt	nt	nt	nt
CCN(CC)CCN1C(=O)C(=O)/C(=C(/O)c2ccc(S(=O)(=O)N3CCOCC3)cc2)C1c1ccc(C(C)(C)C)cc1 (stereo unspecified)	-0.7	99.0	0.0	i	i	96.0	nt	nt	nt	nt
COc1ccc(/C=N/Nc2nnc(Cc3ccccc3)c(=O)[nH]2)cc1	0.0	100.0	4.0	i	i	101.0	i	i	-0.357	-3.5
COc1cccc(CN(C)C(=O)COc2ccc(C(=O)c3ccc(Cl)cc3)cc2)c1OC	1.8	99.0	1.0	100*	i	100.0	26.0%*	i	-0.995	-17.0
